# Inconclusive results are not listed. The source made the active and inactive calls. The calls were made as follows, unless noted: active = hit-call score of the fitted dose curve at least 0.9, where 1 is the maximum; inconclusive = response in the unintended direction; inactive = score below 0.9.
# Key:
# [1] = target: Nuclear receptor subfamily 1 group I member 3 (Homo sapiens) (UniProt Q14994); experiment: ATG_CAR_TRANS: Attagene TRANS-FACTORIAL HepG2 Assay for human Constitutive Androstane Receptor (CAR) (AID 2282969); settings: HepG2 Attagene TRANS-FACTORIAL CAR reporter;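 also: activators raise reporter mRNA above DMSO so AC50 marks induction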
# Outline: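 HepG2 cells transiently transfected with GAL4-UAS reporter units; TRANS format reads activity of exogenous chimeric NR-Gal4 protein. After 24 h dosing, reporter mRNA quantified by RT-PCR, 6-FAM labelling and capillary electrophoresis; gain of signal fitted against DMSO.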
# [2] = target: X-box-binding protein 1 (Homo sapiens) (UniProt P17861); experiment: ATG_Xbp1_CIS: Attagene CIS-FACTORIAL HepG2 Assay for human X-box Binding Protein 1 (XBP1) (AID 2282972; active = hit-call score of the fitted dose curve at least 0.9, where 1 is the maximum; inactive = score below 0.9); settings: HepG2 XBP1 cis-element reporter, Attagene multiplex; actives raise or lower the signal
# Outline: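 HepG2 cells transiently transfected with cis-regulated multiple reporter transcription units; endogenous transcription factor activity measured 24 hours after chemical dosing. Reporter mRNA quantified by RT-PCR, 6-FAM primer extension, HpaI digestion and capillary electrophoresis; bidirectional fitting versus DMSO.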
# [3] = ATG_M_19_TRANS: Attagene TRANS-FACTORIAL HepG2 Assay for M19 Transcription Factor (Internal Marker) (AID 2282974); settings: HepG2 Attagene TRANS-FACTORIAL M19 internal marker reporter
# Outline: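 Reporter mRNA induction was measured in transfected HepG2 cells 24 h after dosing. Endpoint fitted upward relative to DMSO and serves as a background control within the multiplexed TRANS panel.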
# [4] = ATG_GAL4_TRANS: Attagene TRANS-FACTORIAL HepG2 Assay for GAL4 (Internal Marker) (AID 2282976); settings: HepG2 Attagene TRANS GAL4 internal marker reporter
# Outline: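 HepG2 cells transiently transfected with multiplexed GAL4-UAS reporter constructs were dosed for 24 h. Reporter mRNA was measured by RT-PCR, 6-FAM primer extension, HpaI digestion and capillary electrophoresis, and gain of signal was fitted relative to DMSO.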
# [5] = target: Glucocorticoid receptor (Homo sapiens) (UniProt P04150); experiment: ATG_GR_TRANS: Attagene TRANS-FACTORIAL HepG2 Assay for human Glucocorticoid Receptor (GR) (AID 2282978); settings: HepG2 Attagene TRANS GR reporter, mRNA transcription;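 also: activators score as hits since higher reporter transcript over DMSO is fitted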
# Outline: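 Reporter transcript levels, detected by fluorescence after RT-PCR and capillary electrophoresis, served as the endpoint. HepG2 cells bearing transfected GAL4-UAS reporters responsive to NR-GAL4 chimeras were incubated with compound 24 h; DMSO defined baseline.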
# [6] = target: Oxysterols receptor LXR-alpha (Homo sapiens) (UniProt Q13133); experiment: ATG_LXRa_TRANS: Attagene TRANS-FACTORIAL HepG2 Assay for human Liver X Receptor alpha (LXRa) (AID 2282980); settings: HepG2 Attagene TRANS reporter, LXRa transactivation
# Outline: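 HepG2 cells were transiently transfected with multiplexed reporter units driven by chimeric LXRa–GAL4 fusion proteins, then dosed for 24 h. Reporter mRNA was quantified by RT-PCR, fluorescent labelling and capillary electrophoresis; gain of signal fitted against DMSO baseline.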
# [7] = target: Oxysterols receptor LXR-beta (Homo sapiens) (UniProt P55055); experiment: ATG_LXRb_TRANS: Attagene TRANS-FACTORIAL HepG2 Assay for human Liver X Receptor beta (LXRb) (AID 2282981); settings: HepG2 Attagene TRANS GAL4-LXRb reporter, mRNA
# Outline: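 HepG2 cells transiently transfected with GAL4-UAS reporter units for chimeric NR-Gal4 proteins, dosed for 24 h. Reporter transcripts measured by RT-PCR and capillary electrophoresis; gain-of-signal fitting relative to DMSO.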
# [8] = target: Hepatocyte nuclear factor 4-alpha (Homo sapiens) (UniProt P41235); experiment: ATG_HNF4a_TRANS: Attagene TRANS-FACTORIAL HepG2 Assay for human Hepatocyte Nuclear Factor 4 alpha (HNF4a) (AID 2282982); settings: HepG2 HNF4a transactivation reporter, mRNA readout
# Outline: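 HepG2 cells transiently transfected with HNF4a-Gal4 chimera and GAL4-UAS reporter units, dosed for 24 h. Reporter mRNA measured by RT-PCR, fluorescent primer extension and capillary electrophoresis; gain-of-signal fitted relative to DMSO.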
# [9] = ATG_M_32_TRANS: Attagene TRANS-FACTORIAL HepG2 Assay for M32 Transcription Factor (Internal Marker) (AID 2282984); settings: HepG2 Attagene TRANS M32 internal marker reporter
# Outline: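 HepG2 cells transiently transfected with GAL4-UAS reporter units, dosed for 24 hours. Reporter mRNA quantified by RT-PCR, 6-FAM labelling, HpaI digestion and capillary electrophoresis; internal-marker signal fitted upward relative to DMSO.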
# [10] = target: Transcriptional activator Myb (Homo sapiens) (UniProt P10242); experiment: ATG_Myb_CIS: Attagene CIS-FACTORIAL HepG2 Assay for human Myeloblastosis (Myb) Proto-Oncogene Transcription Factor (AID 2282986; active = hit-call score of the fitted dose curve at least 0.9, where 1 is the maximum; inactive = score below 0.9); settings: HepG2 Attagene CIS-FACTORIAL Myb reporter transcription; actives raise or lower the signal
# Outline: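 Transiently transfected HepG2 cells, treated 24 h. Reporter mRNA quantified by RT-PCR/capillary electrophoresis; bidirectional fit relative to DMSO.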
# [11] = target: Nuclear respiratory factor 1 (Homo sapiens) (UniProt Q16656); experiment: ATG_NRF1_CIS: Attagene CIS-FACTORIAL HepG2 Assay for human Nuclear Respiratory Factor 1 (NRF1) Orphan Gene (AID 2282987; active = hit-call score of the fitted dose curve at least 0.9, where 1 is the maximum; inactive = score below 0.9); settings: HepG2 NRF1 cis-element reporter, Attagene multiplex; actives raise or lower the signal
# Outline: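 Cells (HepG2, transient MRTU transfection) are exposed to compound for 24 h, then RNA isolated and reporter mRNA amplified and fluorescently labelled. Fragments are separated by capillary electrophoresis; signal change is fitted bidirectionally relative to DMSO.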
# [12] = ATG_NFI_CIS: Attagene CIS-FACTORIAL HepG2 Assay for human Nuclear Factor I (NFI) (AID 2282989; active = hit-call score of the fitted dose curve at least 0.9, where 1 is the maximum; inactive = score below 0.9); settings: HepG2 cis-regulatory reporter, NFI response element transcription; actives raise or lower the signal
# Outline: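 Endogenous TF activity in HepG2 cells transiently transfected with cis-element-driven multiplexed reporter units, read 24 h after dosing. Reporter mRNA quantified by RT-PCR, 6-FAM labelling, HpaI digestion and capillary electrophoresis; bidirectional fit versus DMSO.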
# [13] = target: Myc proto-oncogene protein (Homo sapiens) (UniProt P01106); experiment: ATG_Myc_CIS: Attagene CIS-FACTORIAL HepG2 Assay for human Myelocytomatosis (Myc) Proto-Oncogene Transcription Factor (AID 2282990; active = hit-call score of the fitted dose curve at least 0.9, where 1 is the maximum; inactive = score below 0.9); settings: HepG2, Attagene cis-reporter transcription factor activity; actives raise or lower the signal
# Outline: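 Transiently transfected HepG2 cells bearing cis-promoter reporter units for endogenous transcription factors; 24 h exposure. Reporter mRNA measured by RT-PCR, 6-FAM primer extension, HpaI cut and capillary electrophoresis; bidirectional fit relative to DMSO.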
# [14] = target: Bile acid receptor (Homo sapiens) (UniProt Q96RI1); experiment: ATG_FXR_TRANS: Attagene TRANS-FACTORIAL HepG2 Assay for Farnesoid X Receptor (FXR) (AID 2282979); settings: HepG2 Attagene TRANS FXR-GAL4 reporter transcription;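 also: hits raise reporter mRNA above DMSO so AC50 marks FXR activation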
# Outline: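 HepG2 cells transiently transfected with reporter constructs in which a chimeric FXR-GAL4 protein drives a GAL4-UAS reporter; 24 h compound exposure. Reporter mRNA measured by RT-PCR, FAM labelling, HpaI digestion and capillary electrophoresis; gain-of-signal versus DMSO.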
# [15] = ATG_M_06_TRANS: Attagene TRANS-FACTORIAL HepG2 Assay for M06 Transcription Factor (Internal Marker) (AID 2282983); settings: HepG2 Attagene TRANS M06 internal marker reporter
# Outline: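 HepG2 cells transiently transfected with multiplexed GAL4-UAS reporter transcription units; after 24 h compound exposure, reporter mRNA measured by RT-PCR, FAM-labelled primer extension, HpaI digestion and capillary electrophoresis. Gain-of-signal fitted versus DMSO baseline; background control readout.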
# [16] = target: Nuclear receptor subfamily 4 group A member 2 (Homo sapiens) (UniProt P43354); experiment: ATG_NURR1_TRANS: Attagene TRANS-FACTORIAL HepG2 Assay for human Nuclear Receptor Related Protein 1 (NURR1) (AID 2282985); settings: HepG2 Attagene TRANS reporter, mRNA readout
# Outline: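 HepG2 cells transiently transfected with NURR1-Gal4 chimera and GAL4-UAS reporter units; after 24 hr compound exposure, reporter mRNA quantified by RT-PCR and capillary electrophoresis; gain of signal fitted against DMSO.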
# [17] = target: Estrogen receptor (Homo sapiens) (UniProt P03372); experiment: ATG_ERa_TRANS: Attagene TRANS-FACTORIAL HepG2 Assay for human Estrogen Receptor alpha (ERa) (AID 2282970); settings: HepG2 Attagene TRANS ERa GAL4 reporter, mRNA
# Outline: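 HepG2 cells transiently transfected with multiplexed GAL4-UAS reporter units; ERa activity read via exogenous chimeric NR-Gal4 protein. After 24 hour compound exposure, reporter mRNA measured by RT-PCR with 6-FAM labelling and capillary electrophoresis; gain-of-signal fitted relative to DMSO.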
# [18] = target: Steroid hormone receptor ERR1 (Homo sapiens) (UniProt P11474); experiment: ATG_ERRa_TRANS: Attagene TRANS-FACTORIAL HepG2 Assay for human Estrogen-Related Receptor alpha (ERRa) (AID 2282971); settings: HepG2 Attagene TRANS reporter, ERRa transactivation
# Outline: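 HepG2 cells transiently transfected with multiplexed GAL4-UAS reporter units reading chimeric ERRa-Gal4 activity; 24 h compound exposure. Reporter mRNA measured by RT-PCR, 6-FAM labelling, HpaI digest and capillary electrophoresis; gain of signal fitted versus DMSO baseline.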
# [19] = target: Estrogen-related receptor gamma (Homo sapiens) (UniProt P62508); experiment: ATG_ERRg_TRANS: Attagene TRANS-FACTORIAL HepG2 Assay for human Estrogen-Related Receptor gamma (ERRg) (AID 2282977); settings: HepG2 Attagene TRANS reporter, ERRg transactivation;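 also: hits increase reporter signal over DMSO so potencies reflect activators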
# Outline: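 HepG2 cells transiently transfected with multiplexed GAL4-UAS reporter units driven by chimeric NR-Gal4 proteins; 24 h exposure. Reporter mRNA quantified by RT-PCR, fluorescent labelling, HpaI digestion and capillary electrophoresis; gain of signal vs DMSO.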
# [20] = target: Androgen receptor (Homo sapiens) (UniProt P10275); experiment: ATG_AR_TRANS: Attagene TRANS-FACTORIAL HepG2 Assay for human Androgen Receptor (AR) (AID 2282973); settings: HepG2 Attagene TRANS-FACTORIAL AR reporter transcription
# Outline: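 HepG2 cells transiently transfected with multiplexed GAL4-UAS reporter units and chimeric NR-Gal4 fusion; 24 h compound exposure. Reporter mRNA measured by RT-PCR, 6-FAM labelling, HpaI digestion and capillary electrophoresis; gain-of-signal fitted relative to DMSO baseline.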
# Chain of Estrogen-related receptor gamma (Homo sapiens) (P62508 whole entry, looked up, the tested form may be a part): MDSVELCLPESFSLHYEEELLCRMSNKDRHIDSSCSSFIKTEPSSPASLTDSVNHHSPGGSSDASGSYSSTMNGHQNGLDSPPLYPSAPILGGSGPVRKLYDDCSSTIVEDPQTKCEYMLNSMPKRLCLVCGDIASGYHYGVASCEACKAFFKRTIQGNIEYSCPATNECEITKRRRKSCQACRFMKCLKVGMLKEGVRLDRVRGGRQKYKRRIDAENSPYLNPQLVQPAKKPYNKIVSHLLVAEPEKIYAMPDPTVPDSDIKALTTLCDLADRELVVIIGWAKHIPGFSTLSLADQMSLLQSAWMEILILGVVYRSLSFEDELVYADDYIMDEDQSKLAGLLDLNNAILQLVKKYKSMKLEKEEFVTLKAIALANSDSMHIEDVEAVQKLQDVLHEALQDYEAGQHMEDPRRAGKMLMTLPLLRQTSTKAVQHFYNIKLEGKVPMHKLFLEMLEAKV
# Chain of Oxysterols receptor LXR-alpha (Homo sapiens) (Q13133 whole entry, looked up, the tested form may be a part): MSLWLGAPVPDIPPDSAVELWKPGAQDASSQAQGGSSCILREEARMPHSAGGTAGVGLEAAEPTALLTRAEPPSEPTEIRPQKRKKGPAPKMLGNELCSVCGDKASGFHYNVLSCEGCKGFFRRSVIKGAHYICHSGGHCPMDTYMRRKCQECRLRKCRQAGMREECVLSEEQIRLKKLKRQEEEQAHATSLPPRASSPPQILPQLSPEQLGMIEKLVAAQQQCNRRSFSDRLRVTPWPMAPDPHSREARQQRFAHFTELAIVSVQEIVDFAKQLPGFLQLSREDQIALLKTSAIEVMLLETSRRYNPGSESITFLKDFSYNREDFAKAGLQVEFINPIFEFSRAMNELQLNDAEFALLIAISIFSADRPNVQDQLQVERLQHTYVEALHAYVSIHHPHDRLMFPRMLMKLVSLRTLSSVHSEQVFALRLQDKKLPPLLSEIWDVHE
# Chain of Bile acid receptor (Homo sapiens) (Q96RI1 whole entry, looked up, the tested form may be a part): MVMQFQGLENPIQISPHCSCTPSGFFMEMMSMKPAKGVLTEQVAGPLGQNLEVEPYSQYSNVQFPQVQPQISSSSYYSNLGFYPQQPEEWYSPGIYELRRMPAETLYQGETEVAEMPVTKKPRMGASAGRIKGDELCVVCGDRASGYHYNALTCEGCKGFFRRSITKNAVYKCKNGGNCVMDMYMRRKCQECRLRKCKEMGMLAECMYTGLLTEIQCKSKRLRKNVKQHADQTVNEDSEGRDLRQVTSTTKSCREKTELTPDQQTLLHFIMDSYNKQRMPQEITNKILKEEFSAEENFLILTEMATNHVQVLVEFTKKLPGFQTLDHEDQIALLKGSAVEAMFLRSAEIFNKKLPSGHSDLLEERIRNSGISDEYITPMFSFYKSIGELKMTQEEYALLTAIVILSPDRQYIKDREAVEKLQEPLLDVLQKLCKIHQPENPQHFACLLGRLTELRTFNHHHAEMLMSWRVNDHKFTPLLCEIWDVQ
# Chain of X-box-binding protein 1 (Homo sapiens) (P17861 whole entry, looked up): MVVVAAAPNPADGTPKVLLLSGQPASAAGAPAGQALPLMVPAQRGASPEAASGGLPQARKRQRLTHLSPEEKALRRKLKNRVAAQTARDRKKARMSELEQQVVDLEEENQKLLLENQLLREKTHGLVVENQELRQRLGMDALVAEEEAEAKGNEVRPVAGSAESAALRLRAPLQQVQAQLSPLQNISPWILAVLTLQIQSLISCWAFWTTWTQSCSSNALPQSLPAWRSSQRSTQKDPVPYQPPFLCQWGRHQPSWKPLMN
# Chain of Myc proto-oncogene protein (Homo sapiens) (P01106 whole entry, looked up): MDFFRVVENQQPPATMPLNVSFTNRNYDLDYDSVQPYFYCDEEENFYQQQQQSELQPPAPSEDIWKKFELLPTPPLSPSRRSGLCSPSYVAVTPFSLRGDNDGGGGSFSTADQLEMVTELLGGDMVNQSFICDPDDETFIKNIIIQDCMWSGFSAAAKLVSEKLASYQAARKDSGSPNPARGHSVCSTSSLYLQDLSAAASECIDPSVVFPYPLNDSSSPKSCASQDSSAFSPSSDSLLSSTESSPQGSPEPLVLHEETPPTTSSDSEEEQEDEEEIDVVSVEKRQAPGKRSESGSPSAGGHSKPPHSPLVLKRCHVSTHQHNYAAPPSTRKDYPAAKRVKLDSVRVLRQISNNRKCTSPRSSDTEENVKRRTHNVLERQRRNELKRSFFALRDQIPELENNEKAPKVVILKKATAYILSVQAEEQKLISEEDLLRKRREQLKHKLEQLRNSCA
# Chain of Hepatocyte nuclear factor 4-alpha (Homo sapiens) (P41235 whole entry, looked up, the tested form may be a part): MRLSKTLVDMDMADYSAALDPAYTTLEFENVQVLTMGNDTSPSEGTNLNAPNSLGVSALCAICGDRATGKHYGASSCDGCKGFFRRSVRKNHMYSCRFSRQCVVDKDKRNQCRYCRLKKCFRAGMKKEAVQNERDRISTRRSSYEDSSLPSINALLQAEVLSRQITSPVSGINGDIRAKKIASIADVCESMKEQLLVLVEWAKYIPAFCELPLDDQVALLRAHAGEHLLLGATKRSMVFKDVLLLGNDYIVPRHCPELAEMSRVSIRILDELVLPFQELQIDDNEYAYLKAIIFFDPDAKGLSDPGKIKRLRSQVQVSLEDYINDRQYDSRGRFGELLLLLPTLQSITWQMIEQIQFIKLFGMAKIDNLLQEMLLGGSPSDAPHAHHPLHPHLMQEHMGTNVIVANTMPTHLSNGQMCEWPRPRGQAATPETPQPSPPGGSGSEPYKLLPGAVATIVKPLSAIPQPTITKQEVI
# Chain of Transcriptional activator Myb (Homo sapiens) (P10242 whole entry, looked up): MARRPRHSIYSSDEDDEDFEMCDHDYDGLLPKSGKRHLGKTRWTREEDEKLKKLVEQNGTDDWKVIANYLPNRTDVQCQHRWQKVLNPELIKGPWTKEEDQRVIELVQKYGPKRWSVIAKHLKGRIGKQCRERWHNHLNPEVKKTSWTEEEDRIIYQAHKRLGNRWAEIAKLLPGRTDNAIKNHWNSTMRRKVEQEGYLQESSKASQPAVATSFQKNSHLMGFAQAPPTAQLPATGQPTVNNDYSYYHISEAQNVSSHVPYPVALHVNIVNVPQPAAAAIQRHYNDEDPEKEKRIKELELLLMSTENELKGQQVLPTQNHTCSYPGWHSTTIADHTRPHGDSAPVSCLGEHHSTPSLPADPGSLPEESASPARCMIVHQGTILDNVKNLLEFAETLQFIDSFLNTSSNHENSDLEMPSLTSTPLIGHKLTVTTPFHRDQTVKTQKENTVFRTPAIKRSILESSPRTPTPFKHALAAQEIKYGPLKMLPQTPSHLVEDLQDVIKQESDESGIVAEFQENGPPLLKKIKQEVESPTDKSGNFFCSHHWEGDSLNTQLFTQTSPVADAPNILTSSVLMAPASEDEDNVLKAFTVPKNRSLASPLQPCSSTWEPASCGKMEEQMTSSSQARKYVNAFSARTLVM
# Chain of Glucocorticoid receptor (Homo sapiens) (P04150 whole entry, looked up, the tested form may be a part): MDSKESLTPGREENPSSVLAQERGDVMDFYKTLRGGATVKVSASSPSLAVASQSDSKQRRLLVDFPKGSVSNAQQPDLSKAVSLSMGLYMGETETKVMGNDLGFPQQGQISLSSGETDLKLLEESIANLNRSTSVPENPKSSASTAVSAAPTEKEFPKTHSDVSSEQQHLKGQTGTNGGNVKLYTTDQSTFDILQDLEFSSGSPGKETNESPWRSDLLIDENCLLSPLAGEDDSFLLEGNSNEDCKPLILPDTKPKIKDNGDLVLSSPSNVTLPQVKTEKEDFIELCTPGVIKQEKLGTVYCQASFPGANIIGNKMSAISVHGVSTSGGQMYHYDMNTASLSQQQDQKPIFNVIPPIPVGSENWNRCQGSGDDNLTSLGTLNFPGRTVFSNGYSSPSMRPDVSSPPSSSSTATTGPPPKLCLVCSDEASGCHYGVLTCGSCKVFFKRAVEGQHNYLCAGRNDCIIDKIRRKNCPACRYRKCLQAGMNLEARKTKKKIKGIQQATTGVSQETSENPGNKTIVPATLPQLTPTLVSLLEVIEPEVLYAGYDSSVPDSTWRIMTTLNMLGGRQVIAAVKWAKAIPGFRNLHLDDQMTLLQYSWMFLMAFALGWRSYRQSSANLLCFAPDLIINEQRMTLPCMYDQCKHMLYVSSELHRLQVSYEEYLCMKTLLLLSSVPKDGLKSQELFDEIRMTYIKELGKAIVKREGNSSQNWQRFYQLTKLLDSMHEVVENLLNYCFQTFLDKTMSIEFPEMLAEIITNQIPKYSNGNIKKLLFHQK
# Chain of Oxysterols receptor LXR-beta (Homo sapiens) (P55055 whole entry, looked up, the tested form may be a part): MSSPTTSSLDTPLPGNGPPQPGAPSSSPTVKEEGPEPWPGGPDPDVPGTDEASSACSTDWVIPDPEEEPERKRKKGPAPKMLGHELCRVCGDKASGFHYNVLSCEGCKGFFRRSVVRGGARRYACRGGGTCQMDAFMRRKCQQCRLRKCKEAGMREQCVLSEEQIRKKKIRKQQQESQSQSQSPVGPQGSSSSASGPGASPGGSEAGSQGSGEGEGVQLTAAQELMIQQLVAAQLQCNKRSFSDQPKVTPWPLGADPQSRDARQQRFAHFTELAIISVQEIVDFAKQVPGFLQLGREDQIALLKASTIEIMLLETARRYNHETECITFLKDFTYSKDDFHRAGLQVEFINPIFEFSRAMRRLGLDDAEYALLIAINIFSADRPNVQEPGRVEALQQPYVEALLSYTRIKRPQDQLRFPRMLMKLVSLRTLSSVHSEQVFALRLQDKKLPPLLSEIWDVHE
# Chain of Nuclear respiratory factor 1 (Homo sapiens) (Q16656 whole entry, looked up, the tested form may be a part): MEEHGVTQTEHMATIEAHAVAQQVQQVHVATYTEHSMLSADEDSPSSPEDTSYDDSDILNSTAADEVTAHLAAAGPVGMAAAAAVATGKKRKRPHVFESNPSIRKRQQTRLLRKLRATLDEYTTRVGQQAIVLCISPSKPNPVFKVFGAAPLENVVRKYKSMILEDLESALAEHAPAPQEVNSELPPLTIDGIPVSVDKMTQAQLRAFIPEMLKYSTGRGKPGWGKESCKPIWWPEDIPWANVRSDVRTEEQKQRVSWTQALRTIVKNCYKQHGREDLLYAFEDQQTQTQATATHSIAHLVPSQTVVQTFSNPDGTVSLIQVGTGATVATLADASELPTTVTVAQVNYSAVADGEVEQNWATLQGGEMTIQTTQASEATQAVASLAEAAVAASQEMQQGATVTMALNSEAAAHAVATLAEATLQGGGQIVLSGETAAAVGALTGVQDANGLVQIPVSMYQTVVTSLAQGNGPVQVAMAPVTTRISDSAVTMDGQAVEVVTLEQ
smiles,measurement,setting,value
CCOc1cc(C=O)ccc1O,outcome,[1],inactive
same,outcome,[2],inactive
same,outcome,[3],inactive
same,outcome,[4],inactive
same,outcome,[5],inactive
same,outcome,[6],inactive
same,outcome,[7],inactive
same,outcome,[8],inactive
same,outcome,[9],inactive
same,outcome,[10],inactive
same,outcome,[11],inactive
same,outcome,[12],inactive
same,outcome,[13],inactive
C[C@@H]1O[C@@H](O[C@H]2C[C@@H](O)[C@]3(CO)[C@H]4[C@H](O)C[C@]5(C)[C@@H](C6=CC(=O)OC6)CC[C@]5(O)[C@@H]4CC[C@]3(O)C2)[C@H](O)[C@H](O)[C@H]1O,outcome,[1],inactive
same,AC50,[2],628 nM (active)
same,outcome,[3],inactive
same,outcome,[14],inactive
same,outcome,[7],inactive
same,outcome,[8],inactive
same,outcome,[15],inactive
same,outcome,[16],inactive
same,AC50,[10],328 nM (active)
same,outcome,[11],inactive
same,AC50,[12],645 nM (active)
same,outcome,[13],inactive
CC(c1ccccc1)(c1ccc(O)cc1)c1ccc(O)cc1,AC50,[17],145 nM (active)
same,outcome,[18],inactive
same,AC50,[2],15000 nM (active)
same,outcome,[3],inactive
same,outcome,[19],inactive
same,outcome,[5],inactive
same,AC50,[14],12500 nM (active)
same,outcome,[15],inactive
same,outcome,[9],inactive
same,AC50,[16],18200 nM (active)
same,outcome,[10],inactive
same,outcome,[11],inactive
same,outcome,[12],inactive
C[CH2][Hg][S]c1ccccc1C(=O)O,outcome,[1],inactive
same,AC50,[2],2700 nM (active)
same,outcome,[20],inactive
same,outcome,[19],inactive
same,outcome,[5],inactive
same,outcome,[6],inactive
same,outcome,[7],inactive
same,outcome,[8],inactive
same,outcome,[15],inactive
same,outcome,[16],inactive
same,AC50,[10],3890 nM (active)
same,outcome,[11],inactive
same,AC50,[12],1580 nM (active)
same,outcome,[13],inactive
O=C(Nc1ccc(Br)cc1)c1cc(Br)cc(Br)c1O,outcome,[17],inactive
same,outcome,[18],inactive
same,AC50,[2],4920 nM (active)
same,outcome,[3],inactive
same,outcome,[4],inactive
same,outcome,[19],inactive
same,outcome,[14],inactive
same,outcome,[7],inactive
same,outcome,[8],inactive
same,outcome,[15],inactive
same,outcome,[9],inactive
same,outcome,[16],inactive
same,outcome,[10],inactive
same,outcome,[11],inactive
same,AC50,[12],2270 nM (active)
same,outcome,[13],inactive
c1cc[c]([Sb]([c]2ccccc2)[c]2ccccc2)cc1,outcome,[1],inactive
same,outcome,[2],inactive
same,outcome,[20],inactive
same,outcome,[5],inactive
same,outcome,[14],inactive
same,outcome,[8],inactive
same,outcome,[9],inactive
same,AC50,[16],17500 nM (active)
same,outcome,[10],inactive
same,outcome,[11],inactive
same,outcome,[12],inactive
same,outcome,[13],inactive
CC1(C)[C@H](/C=C2\CCSC2=O)[C@@H]1C(=O)OCc1coc(Cc2ccccc2)c1,outcome,[1],inactive
same,outcome,[2],inactive
same,outcome,[6],inactive
same,outcome,[8],inactive
same,outcome,[15],inactive
same,outcome,[9],inactive
same,outcome,[16],inactive
same,outcome,[10],inactive
same,outcome,[11],inactive
same,outcome,[12],inactive
same,outcome,[13],inactive
C1CN2CCN1CC2,outcome,[1],inactive
same,outcome,[2],inactive
same,outcome,[3],inactive
same,outcome,[4],inactive
same,outcome,[8],inactive
same,outcome,[9],inactive
same,outcome,[16],inactive
same,outcome,[10],inactive
same,outcome,[12],inactive
same,outcome,[13],inactive

# Source: PubChem BioAssay (EPA / NIEHS)
